# Laboratory results published in PubChem BioAssay (NCATS).
# Results filed as inconclusive are left out. A call without a number means that no potency is given here. Unmarked numbers belong to inactive results. Activity calls are given as the source filed them. Calls come from the whole dose curve; as a rule, active = well fitted curve in the direction sought with a large enough effect; inconclusive = small, poorly fitted or top-dose-only effect, or another doubt; inactive = no such curve, though single readings can be large; an effect the other way counts as inactive or inconclusive. Bridge positions count the residues as written; N and C are the ends. Square brackets hold non-standard residues; d marks the D form. Peptide text beside a SMILES is read from it. * marks the point of attachment. ξ: configuration not given here. Ileψ(thiazoline)Cys = CC[C@H](C)[C@H](N)C1=N[C@H](C(=O)*)CS1; ξDab(CH2SO3H) = NC(CCNCS(=O)(=O)O)C(=O)O; d(aIle) = CC[C@H](C)[C@@H](N)C(=O)O; Heptanoyl(6-Me) = CC(C)CCCCC(=O)*; dOrn = NCCC[C@@H](N)C(=O)O; Dab = NCC[CH](N)C(=O)O
# Tests used:
# [1] = biological target: ATP-dependent 6-phosphofructokinase (Trypanosoma brucei brucei) (UniProt O15648); assay: qHTS Assay to Find Inhibitors of T. brucei phosphofructokinase: hit validation (AID 492961);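 note: luminescence reports ADP formed as PFK phosphorylates fructose-6-phosphate with ATP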
# How it was run: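 PFK 1.25 nM, F6P 0.5 mM, ATP 0.1 mM, MgCl2 5 mM, 0.1 M TEA pH 8.0, Tween20 0.01%, BSA 0.1%; 45 min RT. ADP-Glo two-step detection, luminescence. qHTS titration; curve fitting with curve-class categorization.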
# [2] = biological target: Luciferin 4-monooxygenase (Photinus pyralis) (UniProt P08659); assay: Biochemical firefly luciferase enzyme assay for NPC (AID 624030);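 note: purified P. pyralis luciferase at 10 nM with luciferin and ATP substrate; nearly all actives have a fitted effect of over 70% in size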
# How it was run: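 Counter-screen for direct inhibition of the luciferase enzyme by approved-drug library compounds, run at 10 nM enzyme in 50 mM Tris acetate (final). Luminescence was read within 5 min of enzyme-buffer addition and normalized to PTC124 versus DMSO (0%).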
# [3] = qHTS profiling for inhibitors of Plasmodium falciparum proliferation (AID 504749); note: potency is the fitted concentration of half-maximal effect; for all read-outs here: nearly all actives have a fitted effect of over 60% in size; details: P. falciparum in erythrocytes, SYBR Green DNA, 72 h; for activity, negative = inhibition: at 28.7 µM (top of the series)
# How it was run: (§1)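 Fluorescence of SYBR Green-bound parasite DNA, read at 485/535 nm, served as the growth measure. Infected erythrocytes were cultured with compound 72 h; artemisinin (0.29 uM) and DMSO wells defined the normalization range.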
# [4] = tested on: ATS189; assay: as above; details: P. falciparum in erythrocytes, SYBR Green DNA, 72 h; series mostly up to 28.7 µM
# How it was run: as §1
# [5] = tested on: C2A; assay: as above; details: P. falciparum in erythrocytes, SYBR Green DNA, 72 h; series mostly up to 28.7 µM
# How it was run: as §1
# [6] = tested on: CP191; assay: as above; details: P. falciparum in erythrocytes, SYBR Green DNA, 72 h; series mostly up to 28.7 µM
# How it was run: as §1
# [7] = tested on: CP192; assay: as above; details: P. falciparum in erythrocytes, SYBR Green DNA, 72 h; series mostly up to 28.7 µM
# How it was run: as §1
# [8] = tested on: CP201; assay: as above; details: P. falciparum in erythrocytes, SYBR Green DNA, 72 h; series mostly up to 28.7 µM
# How it was run: as §1
# [9] = tested on: CP215; assay: as above; details: P. falciparum in erythrocytes, SYBR Green DNA, 72 h; series mostly up to 28.7 µM
# How it was run: as §1
# [10] = tested on: CP237; assay: as above; details: P. falciparum in erythrocytes, SYBR Green DNA, 72 h; series mostly up to 28.7 µM
# How it was run: as §1
# [11] = tested on: CP238; assay: as above; details: P. falciparum in erythrocytes, SYBR Green DNA, 72 h; series mostly up to 28.7 µM
# How it was run: as §1
# [12] = tested on: CP268; assay: as above; details: P. falciparum in erythrocytes, SYBR Green DNA, 72 h; series mostly up to 28.7 µM
# How it was run: as §1
# [13] = tested on: CP269; assay: as above; details: P. falciparum in erythrocytes, SYBR Green DNA, 72 h; series mostly up to 28.7 µM
# How it was run: as §1
# [14] = tested on: CP286; assay: as above; details: P. falciparum in erythrocytes, SYBR Green DNA, 72 h; series mostly up to 28.7 µM
# How it was run: as §1
# [15] = tested on: CP325; assay: as above; details: P. falciparum in erythrocytes, SYBR Green DNA, 72 h; series mostly up to 28.7 µM
# How it was run: as §1
# [16] = tested on: CP329; assay: as above; details: P. falciparum in erythrocytes, SYBR Green DNA, 72 h; series mostly up to 28.7 µM
# How it was run: as §1
# [17] = tested on: ECU; assay: as above; details: P. falciparum in erythrocytes, SYBR Green DNA, 72 h; series mostly up to 28.7 µM
# How it was run: as §1
# [18] = tested on: FAB9; assay: as above; details: P. falciparum in erythrocytes, SYBR Green DNA, 72 h; series mostly up to 28.7 µM
# How it was run: as §1
# [19] = tested on: JCK; assay: as above; details: P. falciparum in erythrocytes, SYBR Green DNA, 72 h; series mostly up to 28.7 µM
# How it was run: as §1
# [20] = tested on: PC49; assay: as above; details: P. falciparum in erythrocytes, SYBR Green DNA, 72 h; series mostly up to 28.7 µM
# How it was run: as §1
# Chain of ATP-dependent 6-phosphofructokinase (Trypanosoma brucei brucei) (O15648 whole entry, looked up): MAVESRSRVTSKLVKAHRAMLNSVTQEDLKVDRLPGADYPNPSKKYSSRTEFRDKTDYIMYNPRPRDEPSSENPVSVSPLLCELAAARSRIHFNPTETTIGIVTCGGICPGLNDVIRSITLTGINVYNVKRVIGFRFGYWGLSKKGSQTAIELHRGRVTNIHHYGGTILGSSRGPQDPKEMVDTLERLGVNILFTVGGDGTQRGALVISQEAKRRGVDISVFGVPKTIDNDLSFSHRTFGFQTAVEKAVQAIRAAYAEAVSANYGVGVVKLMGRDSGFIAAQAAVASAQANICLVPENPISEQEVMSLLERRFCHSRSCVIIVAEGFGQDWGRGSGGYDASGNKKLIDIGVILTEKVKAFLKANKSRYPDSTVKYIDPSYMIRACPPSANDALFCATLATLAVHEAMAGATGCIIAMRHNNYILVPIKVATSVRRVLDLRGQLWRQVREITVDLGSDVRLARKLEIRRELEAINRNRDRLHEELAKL
# Chain of Luciferin 4-monooxygenase (Photinus pyralis) (P08659 whole entry, looked up): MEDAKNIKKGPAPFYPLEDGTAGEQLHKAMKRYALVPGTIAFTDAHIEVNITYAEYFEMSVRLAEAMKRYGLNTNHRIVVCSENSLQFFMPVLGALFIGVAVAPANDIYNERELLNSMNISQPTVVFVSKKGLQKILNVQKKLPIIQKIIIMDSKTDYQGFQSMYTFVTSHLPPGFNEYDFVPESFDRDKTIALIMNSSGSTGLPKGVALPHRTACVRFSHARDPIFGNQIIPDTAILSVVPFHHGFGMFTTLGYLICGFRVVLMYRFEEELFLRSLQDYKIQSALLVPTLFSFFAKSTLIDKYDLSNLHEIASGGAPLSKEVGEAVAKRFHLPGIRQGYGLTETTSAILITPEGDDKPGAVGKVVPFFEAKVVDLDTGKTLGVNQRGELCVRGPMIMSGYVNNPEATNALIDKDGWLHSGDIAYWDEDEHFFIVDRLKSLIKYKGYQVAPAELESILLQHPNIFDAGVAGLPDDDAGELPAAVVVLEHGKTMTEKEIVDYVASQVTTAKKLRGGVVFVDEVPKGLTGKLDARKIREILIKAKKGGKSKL
compound,measurement,setting,value
[S]=[Sb][S][Sb]=[S],outcome,[1],inactive
same,Potency,[2],inactive
same,"activity, negative = inhibition",[3]; parasite line A,8.49%
same,"activity, negative = inhibition",[3]; parasite line B,1.29%
same,Potency,[4],inactive
same,Potency,[5],inactive
same,Potency,[6],inactive
same,Potency,[7],inactive
same,Potency,[8],inactive
same,Potency,[9],inactive
same,Potency,[10],inactive
same,Potency,[11],inactive
same,Potency,[12],inactive
same,Potency,[13],inactive
same,Potency,[14],inactive
same,Potency,[15],inactive
same,Potency,[16],inactive
same,Potency,[17],inactive
same,Potency,[18],inactive
same,Potency,[19],inactive
same,Potency,[20],inactive
CC(C)CC(NC(=O)C(COC(C)(C)C)NC(=O)C(Cc1ccc(O)cc1)NC(=O)C(CO)NC(=O)C(Cc1c[nH]c2ccccc12)NC(=O)C(Cc1cnc[nH]1)NC(=O)C1CCC(=O)N1)C(=O)NC(CCCN=C(N)N)C(=O)N1CCCC1C(=O)NNC(N)=O (configuration not stated),outcome,[1],inactive
CCC(C)C1NC(=O)C(CCNCS(=O)(=O)O)NC(=O)C(NC(=O)C(CCNCS(=O)(=O)O)NC(=O)C(NC(=O)C(CCNCS(=O)(=O)O)NC(=O)CCCCC(C)C)C(C)O)CCNC(=O)C(C(C)O)NC(=O)C(CCNCS(=O)(=O)O)NC(=O)C(CCNCS(=O)(=O)O)NC(=O)C(C(C)CC)NC1=O (configuration not stated) ({Heptanoyl(6-Me)}-[ξDab(CH2SO3H)]T[ξDab(CH2SO3H)][Dab][ξDab(CH2SO3H)]II[ξDab(CH2SO3H)][ξDab(CH2SO3H)]T; lactam 4-C; configuration not given here),outcome,[1],inactive
CC[C@H](C)[C@H](N)C1=N[C@H](C(=O)N[C@@H](CC(C)C)C(=O)N[C@@H](CCC(=O)O)C(=O)N[C@@H](C(=O)N[C@H]2CCCCNC(=O)[C@@H](CC(N)=O)NC(=O)[C@@H](CC(=O)O)NC(=O)[C@@H](Cc3cnc[nH]3)NC(=O)[C@@H](Cc3ccccc3)NC(=O)[C@@H]([C@@H](C)CC)NC(=O)[C@@H](CCCN)NC2=O)[C@@H](C)CC)CS1 ({Ileψ(thiazoline)Cys}-LE[d(aIle)]K[dOrn][d(aIle)][dF][dH][dD][dN]; lactam 4-C),outcome,[1],inactive
CCNC(=O)[C@@H]1CCCN1C(=O)[C@H](CCCN=C(N)N)NC(=O)[C@H](CC(C)C)NC(=O)[C@@H](Cc1c[nH]c2ccccc12)NC(=O)[C@H](Cc1ccc(O)cc1)NC(=O)[C@H](CO)NC(=O)[C@H](Cc1c[nH]c2ccccc12)NC(=O)[C@H](Cc1cnc[nH]1)NC(=O)[C@@H]1CCC(=O)N1,outcome,[1],inactive
CCCCCc1cc(O)c2c(c1)OC(C)(C)C1CC=C(C)CC21 (configuration not stated),outcome,[1],inactive
same,Potency,[2],inactive
same,Potency,[3]; parasite line A,3.55 µM (active)
same,Potency,[3]; parasite line B,1.12 µM (active)
same,Potency,[4],3.16 µM (active)
same,Potency,[5],10 µM (active)
same,Potency,[6],3.98 µM (active)
same,Potency,[7],6.01 µM (active)
same,Potency,[8],15.1 µM (active)
same,Potency,[9],4.26 µM (active)
same,Potency,[10],1.78 µM (active)
same,Potency,[11],3.16 µM (active)
same,Potency,[12],6.01 µM (active)
same,Potency,[13],4.78 µM (active)
same,Potency,[14],5.62 µM (active)
same,Potency,[15],6.01 µM (active)
same,Potency,[16],9.53 µM (active)
same,Potency,[17],2 µM (active)
same,Potency,[19],11.2 µM (active)
same,Potency,[20],4.47 µM (active)
Cc1ccc2c(c1)[C@@H]1CN(C)CC[C@H]1N2,outcome,[1],inactive
same,Potency,[2],inactive
same,"activity, negative = inhibition",[3]; parasite line A,6.31%
same,"activity, negative = inhibition",[3]; parasite line B,11.3%
same,Potency,[4],inactive
same,Potency,[5],inactive
same,Potency,[6],inactive
same,Potency,[7],inactive
same,Potency,[8],inactive
same,Potency,[9],inactive
same,Potency,[11],inactive
same,Potency,[12],inactive
same,Potency,[13],inactive
same,Potency,[14],inactive
same,Potency,[15],inactive
same,Potency,[16],inactive
same,Potency,[17],inactive
same,Potency,[18],inactive
same,Potency,[19],inactive
same,Potency,[20],inactive
C[C@]12C=CC(=O)C=C1CC[C@@H]1C2CC[C@]2(C)OC(=O)CCC12 (some centres not stated),outcome,[1],inactive
same,Potency,[2],inactive
same,"activity, negative = inhibition",[3]; parasite line A,2.99%
same,"activity, negative = inhibition",[3]; parasite line B,7.55%
same,Potency,[4],inactive
same,Potency,[5],inactive
same,Potency,[6],inactive
same,Potency,[7],inactive
same,Potency,[8],inactive
same,Potency,[9],inactive
same,Potency,[10],inactive
same,Potency,[11],inactive
same,Potency,[12],inactive
same,Potency,[13],inactive
same,Potency,[14],inactive
same,Potency,[15],inactive
same,Potency,[16],inactive
same,Potency,[17],inactive
same,Potency,[18],inactive
same,Potency,[19],inactive
same,Potency,[20],inactive
C=CC[N+]1(C)CCC23c4c5ccc(O)c4O[C@H]2C(=O)CC[C@@]3(O)C1C5 (some centres not stated),outcome,[1],inactive
same,Potency,[2],inactive
same,"activity, negative = inhibition",[3]; parasite line A,14%
same,"activity, negative = inhibition",[3]; parasite line B,14.5%
same,Potency,[4],inactive
same,Potency,[5],inactive
same,Potency,[6],inactive
same,Potency,[7],inactive
same,Potency,[8],inactive
same,Potency,[9],inactive
same,Potency,[10],inactive
same,Potency,[11],inactive
same,Potency,[12],inactive
same,Potency,[13],inactive
same,Potency,[14],inactive
same,Potency,[15],inactive
same,Potency,[16],inactive
same,Potency,[17],inactive
same,Potency,[18],inactive
same,Potency,[19],inactive
same,Potency,[20],inactive
